Assay results: PubChem BioAssay AID1159580 (chemical genetic matrix, 2015)
In all, about 5,500 compounds went through this assay and about 2,000 (36%) were called active. Not shown: some 18% with an inconclusive outcome. No stated cut-off is given here; in the data, active means normalized growth mostly below about 0.91 (no sharp cut-off); inconclusive means no clear call, values can overlap the other calls; inactive means mostly above about 0.92. The list shows a part of the results.

Assay: chemical genetic growth profiling, strain panel (AID 1159580);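 further: tested at 20 µM; growth read once vehicle control cultures reached saturation at 30 °C; 1 = growth at the plate median or of vehicle wells; lower values mean less growth of the strain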
Conditions: growth OD

Measured: normalized growth

CC[n+]1c(-c2ccccc2)c2cc(N)ccc2c2ccc(N)cc21
active: S. cerevisiae deletion strains, locus YJR075W, strain HOC1, hits give low values 0.665 | S. cerevisiae deletion strains, locus YKL009W, strain mrt4, hits give low values 0.867 | S. cerevisiae deletion strains, locus YKL068W, hits give low values 0.881 | S. cerevisiae deletion strains, locus YKL085W, strain MDH1 (second series), hits give low values 0.882 | S. cerevisiae deletion strains, locus YKL085W, strain MDH1, hits give low values 0.882 | S. cerevisiae deletion strains, locus YKL190W, strain CNB1, hits give low values 0.857 | S. cerevisiae deletion strains, locus YLR058C, strain SHM2, hits give low values 0.847 | S. cerevisiae deletion strains, locus YLR113W, strain HOG1, hits give low values 0.831 | S. cerevisiae deletion strains, locus YLR268W, strain sec22, hits give low values 0.777 | S. cerevisiae deletion strains, locus YLR320W, strain mms22, hits give low values 0.872 | S. cerevisiae deletion strains, locus YLR330W, strain CHS5, hits give low values 0.886 | S. cerevisiae deletion strains, locus YML016C, strain PPZ1, hits give low values 0.885 | S. cerevisiae deletion strains, locus YML032C, strain rad52, hits give low values 0.425 | S. cerevisiae deletion strains, locus YML124C, strain tub3, hits give low values 0.932 | S. cerevisiae deletion strains, locus YMR078C, strain ctf18, hits give low values 0.814 | S. cerevisiae deletion strains, locus YMR205C, strain PFK2, hits give low values 0.831 | S. cerevisiae deletion strains, locus YMR223W, strain ubp8, hits give low values 0.825 | S. cerevisiae deletion strains, locus YNL067W, strain RPL9B, hits give low values 0.805 | S. cerevisiae deletion strains, locus YNL071W, strain lat1, hits give low values 0.868 | S. cerevisiae deletion strains, locus YNL233W, strain BNI4, hits give low values 0.841 | S. cerevisiae deletion strains, locus YNL248C, strain rpa49, hits give low values 0.858 | S. cerevisiae deletion strains, locus YNL250W, strain rad50, hits give low values 0.662 | S. cerevisiae deletion strains, locus YNL271C, strain bni1, hits give low values 0.909 | S. cerevisiae deletion strains, locus YNL298W, strain CLA4, hits give low values 0.881 | S. cerevisiae deletion strains, locus YNL307C, strain MCK1, hits give low values 0.855 | S. cerevisiae deletion strains, locus YNR052C, strain pop2, hits give low values 0.885 | S. cerevisiae deletion strains, locus YOL147C, strain pex11, hits give low values 0.898 | S. cerevisiae deletion strains, locus YOR001W, strain rrp6, hits give low values 0.857 | S. cerevisiae deletion strains, locus YOR061W, strain CKA2, hits give low values 0.876 | S. cerevisiae deletion strains, locus YOR069W, strain VPS5, hits give low values 0.891 | S. cerevisiae deletion strains, locus YOR144C, strain elg1, hits give low values 0.906 | S. cerevisiae deletion strains, locus YOR184W, strain ser1, hits give low values 0.73 | S. cerevisiae deletion strains, locus YPR119W, strain clb2, hits give low values 0.925 | S. cerevisiae deletion strains, locus YPR141C, strain kar3, hits give low values 0.886 | S. cerevisiae deletion strains, locus YPR163C, strain tif3, hits give low values 0.781 | S. cerevisiae deletion strains, locus YPR167C, strain met16, hits give low values 0.864 | S. cerevisiae deletion strains, strain wtn01, hits give low values 0.795 | S. cerevisiae strains, strain wild type, hits give low values 0.854
inactive: S. cerevisiae deletion strains, locus YKL160W, strain elf1, hits give low values 0.973 | S. cerevisiae deletion strains, locus YKR001C, strain vps1, hits give low values 0.929 | S. cerevisiae deletion strains, locus YKR026C, strain gcn3, hits give low values 0.955 | S. cerevisiae deletion strains, locus YKR091W, strain srl3, hits give low values 0.97 | S. cerevisiae deletion strains, locus YLL001W, strain dnm1, hits give low values 0.95 | S. cerevisiae deletion strains, locus YLL026W, hits give low values 0.97 | S. cerevisiae deletion strains, locus YLL041C, strain sdh2, hits give low values 0.972 | S. cerevisiae deletion strains, locus YLR027C, strain aat2, hits give low values 0.979 | S. cerevisiae deletion strains, locus YLR039C, strain RIC1, hits give low values 0.771 | S. cerevisiae deletion strains, locus YLR102C, strain apc9, hits give low values 0.942 | S. cerevisiae deletion strains, locus YLR221C, strain rsa3, hits give low values 0.936 | S. cerevisiae deletion strains, locus YLR258W, strain gsy2, hits give low values 0.968 | S. cerevisiae deletion strains, locus YLR262C, strain YPT6 (second series), hits give low values 1.01 | S. cerevisiae deletion strains, locus YLR262C, strain YPT6, hits give low values 0.755 | S. cerevisiae deletion strains, locus YLR342W, strain FKS1 (second series), hits give low values 0.86 | S. cerevisiae deletion strains, locus YLR342W, strain FKS1, hits give low values 0.987 | S. cerevisiae deletion strains, locus YLR357W, strain rsc2, hits give low values 1.04 | S. cerevisiae deletion strains, locus YLR370C, strain arc18, hits give low values 0.955 | S. cerevisiae deletion strains, locus YLR371W, strain rom2, hits give low values 0.917 | S. cerevisiae deletion strains, locus YLR384C, strain iki3, hits give low values 0.966 | S. cerevisiae deletion strains, locus YLR418C, strain cdc73, hits give low values 0.881 | S. cerevisiae deletion strains, locus YML120C, strain ndi1, hits give low values 0.96 | S. cerevisiae deletion strains, locus YMR058W, strain fet3, hits give low values 0.973 | S. cerevisiae deletion strains, locus YMR125W, strain sto1, hits give low values 0.98 | S. cerevisiae deletion strains, locus YMR129W, hits give low values 0.969 | S. cerevisiae deletion strains, locus YMR231W, strain pep5, hits give low values 0.986 | S. cerevisiae deletion strains, locus YMR307W, strain GAS1, hits give low values 0.714 | S. cerevisiae deletion strains, locus YNL153C, strain GIM3, hits give low values 0.888 | S. cerevisiae deletion strains, locus YNL183C, strain NPR1, hits give low values 0.878 | S. cerevisiae deletion strains, locus YNL209W, strain ssb2, hits give low values 0.96 | S. cerevisiae deletion strains, locus YNL322C, strain KRE1 (second series), hits give low values 0.919 | S. cerevisiae deletion strains, locus YNR049C, strain mso1, hits give low values 0.962 | S. cerevisiae deletion strains, locus YOL006C, strain TOP1, hits give low values 0.64 | S. cerevisiae deletion strains, locus YOL012C, strain htz1 0.55 | S. cerevisiae deletion strains, locus YOR070C, strain gyp1, hits give low values 0.967 | S. cerevisiae deletion strains, locus YOR080W, strain dia2, hits give low values 0.988 | S. cerevisiae deletion strains, locus YOR083W, strain WHI5, hits give low values 0.948 | S. cerevisiae deletion strains, locus YOR106W, strain vam3, hits give low values 0.966 | S. cerevisiae deletion strains, locus YOR136W, strain idh2, hits give low values 0.964 | S. cerevisiae deletion strains, locus YOR231W, strain MKK1, hits give low values 0.898 | S. cerevisiae deletion strains, locus YOR265W, strain rbl2, hits give low values 0.974 | S. cerevisiae deletion strains, locus YOR270C, strain vph1, hits give low values 0.856 | S. cerevisiae deletion strains, locus YOR290C, strain snf2, hits give low values 0.937 | S. cerevisiae deletion strains, locus YOR316C, strain cot1, hits give low values 0.933 | S. cerevisiae deletion strains, locus YPL051W, strain arl3, hits give low values 0.989 | S. cerevisiae deletion strains, locus YPL055C, strain LGE1, hits give low values 0.89 | S. cerevisiae deletion strains, locus YPL078C, strain atp4, hits give low values 1.02 | S. cerevisiae deletion strains, locus YPL106C, strain sse1, hits give low values 0.913 | S. cerevisiae deletion strains, locus YPL240C, strain hsp82, hits give low values 0.97 | S. cerevisiae deletion strains, locus YPL256C, strain CLN2, hits give low values 0.855
